# Source: PubChem BioAssay
# Values joined by “and” are separate entries in the source; they are usually repeats but may differ in a detail not shown here. Equal values may be shown once. Active and inactive are the calls of the source.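 How the source made its calls, unless noted: active means compounds whose cell count with miR-34 switched on is under 0.7 times the count with it off; inactive means the rest.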
# Legend:
# [1] = viability loss with induced miR-34 in A549 – imaging, A549 dox-inducible miR-34, nuclei and caspase counts, primary screen (AID 1347080); conditions: A549 miR-34 inducible, Hoechst nuclei count, 48 h
# [2] = MELAS cybrid and Rieske KO viability enhancers – cell-based, MELAS cybrids, Rieske KO mouse fibroblasts, CellTiter-Glo, primary screen (AID 1508586;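 active means mean z-score across replicates of 1.96 or higher in either the MELAS or the Rieske mutant cell line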;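 further: z relative to plate mean and SD of compound and empty wells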); conditions: low glucose
# [3] = stronger effect = lower value, cell number ratio, induced over uninduced
# [4] = measured here: relative caspase fold change +Dox/-Dox
# [5] = measured here: total cells with miR-34 induction, stronger effect = lower value
# [6] = measured here: total cells without miR-34 induction
# [7] = MELAS cybrid survival, CellTiter-Glo 48 h, stronger effect = higher value
# [8] = Rieske KO mouse fibroblast survival, CellTiter-Glo 72 h
# Further: test concentration not given here.
Structure (SMILES),"fold change [1, 3]","fold change [1, 4]","cell count [1, 5]","cell count [1, 6]","z-score [2, 7]","z-score [2, 8]"
O=C1C(Cc2ccc(O)cc2)N2C(=O)CCN(C(=O)NCc3ccccc3)[C@H]2CN1Cc1cccc2ccccc12 (some centres undefined),1.06 (inactive),0.528,2850,2690,-0.585 (inactive),-0.172
O=C(C=Cc1ccc(O)c(O)c1)OCCc1ccccc1,1.02 (inactive),0.387,7430,7300,-0.587 (inactive),-2.25
Cc1ccc(S(=O)(=O)C=CC#N)cc1,0.909 (inactive),0.678,7140,7850,-0.499 (inactive),-0.608
CCC1OC(=O)CC(O)C(C)C(O[C@H]2OC(C)C(O[C@H]3C[C@@](C)(O)C(O)C(C)O3)C(N(C)C)C2O)C(CC=O)CC(C)C(=O)C=CC(C)=CC1COC1OC(C)C(O)C(OC)C1OC (some centres undefined),0.9 (inactive),0.768,8760,9740,-0.254 (inactive),-0.134
CC(C)C(=O)Oc1ccc(CO)cc1C(CCN(C(C)C)C(C)C)c1ccccc1 (centres undefined),0.941 (inactive),0.385,8240,8760,0.0306 (inactive),0.055
CN1CC[C@H](c2c(O)cc(O)c3c(=O)cc(-c4ccccc4Cl)oc23)C(O)C1 (some centres undefined),0.938 (inactive),1.82,1600,1700,3.42 (active),-0.841
CC(=O)O[C@@]1(C(C)=O)CC[C@H]2[C@@H]3C=C(Cl)C4=CC(=O)C5CC5[C@]4(C)[C@@H]3CC[C@@]21C (some centres undefined),0.94 (inactive),0.713,7720,8210,-0.351 (inactive),0.528
CCC(=C(CC)c1ccc(O)cc1)c1ccc(O)cc1,0.852 (inactive),1.22,7280,8550,-0.347 (inactive),0.452
O=C(NN=Cc1ccc([N+](=O)[O-])o1)c1ccc(O)cc1,1.02 (inactive),0.454,8470,8320,-0.586 (inactive),-0.436
COC1=C2CC(C)CC(OC)C(O)C(C)C=C(C)C(OC(N)=O)C(OC)C=CC=C(C)C(=O)NC(=CC1=O)C2=O (centres undefined),0.91 (inactive),1.01,3230,3550,2.85 (active),-2.42
CCn1cc(NC(=S)Nc2cc(Cl)ccc2OC)c(C(N)=O)n1,0.929 (inactive),0.479,8480,9130,-0.357 (inactive),0.0626
N#CC(=C1SCC(c2ccc(Cl)cc2Cl)S1)n1ccnc1 (centres undefined),0.898 (inactive),1.64,8130,9050,-0.162 (inactive),-0.0913
COc1cc2c(cc1-c1c(C)noc1C)ncc1[nH]c(=O)n(C(C)c3ccccn3)c12 (centres undefined),0.947 (inactive),0.831,7600,8030,0.365 (inactive),-1.83
Fc1ccc(C(c2ccc(F)cc2)N2CCN(CC=Cc3ccccc3)CC2)cc1,0.899 (inactive),0.978,7880,8760,-0.335 (inactive),0.411
O=C(COc1ccc(C(=O)c2ccccc2)cc1)NC1CCN(Cc2ccccc2)CC1,0.922 (inactive),0.78,6930,7520,-0.391 (inactive),-0.791
O=C(NS(=O)(=O)c1ccc(Br)s1)c1ccc(Cl)cc1Cl,0.902 (inactive),0.488,7360,8160,-0.252 (inactive),-0.754
OC1CO[C@H]2C(O)CO[C@H]12 (some centres undefined),0.905 (inactive),0.942,8830,9750,-0.254 (inactive),-0.154
CC1OC(Oc2c(-c3cc(O)c(O)c(O)c3)oc3cc(O)cc(O)c3c2=O)C(O)C(O)C1O (centres undefined),0.976 (inactive),1.01,8230,8430,-0.43 (inactive),-0.277
CC1CC[C@]2(C(=O)O)CC[C@]3(C)C(=CC[C@H]4[C@@]5(C)CC(O)C(O)[C@@](C)(CO)[C@@H]5CC[C@]43C)[C@H]2C1C (some centres undefined),0.88 (inactive),0.855,8330,9460,-0.312 (inactive),0.68
CC#CCn1c(N2CCCC(N)C2)nc2c1c(=O)n(Cc1nc(C)c3ccccc3n1)c(=O)n2C (centres undefined),0.91 (inactive),0.676,9950,10900,-0.379 (inactive),0.539
O=C(C=Cn1cnc(-c2cc(C(F)(F)F)cc(C(F)(F)F)c2)n1)N1CC(F)(F)C1,0.887 (inactive),0.422,1980,2230,-0.618 (inactive),-7.49
CC(C)CC(CC(=O)NO)C(=O)NC(Cc1ccc2ccccc2c1)C(=O)NC(C)C(=O)NCCN (centres undefined),0.928 (inactive),0.561,8260,8900,-0.492 (inactive),-0.379

Structure (SMILES),"fold change [1, 3]","fold change [1, 4]","cell count [1, 5]","cell count [1, 6]","z-score [2, 7]","z-score [2, 8]"
NS(=O)(=O)c1ccc(NC(=O)Nc2ccc(F)cc2)cc1,0.971 (inactive),0.438,8130,8360,-0.152 (inactive),-0.0443
NC(=O)c1ncn(C2OC(CO)C(O)C2O)c1N (centres undefined),0.801 (inactive),0.953,7500,9360,0.179 (inactive),0.0953
O=CC(O)C(O)C(O)CO (centres undefined),0.913 (inactive),0.975,7900,8650,0.55 (inactive),-0.188
CCOC(=O)C(CCc1ccccc1)NC1CSC(c2cccs2)CN(CC(=O)O)C1=O (centres undefined),1.05 (inactive),0.5,8260,7900,-0.343 (inactive),-0.0675
Cc1ccc(-n2sc(=O)n(Cc3ccc(F)cc3)c2=O)cc1,0.959 (inactive),0.337,8430,8790,-0.268 (inactive),-0.132
O=C(C=Cc1ccc(O)cc1)c1ccc(O)cc1O,0.99 (inactive),0.784,8890,8980,-0.337 (inactive),0.414
CN1CCCC1CCO[C@](C)(c1ccccc1)c1ccc(Cl)cc1 (some centres undefined),0.919 (inactive),1.18,7530,8200,-0.384 (inactive),0.111
NC1CC1c1ccc(-c2cccc(O)c2)cc1 (centres undefined),0.891 (inactive),0.382,7530,8450,-0.398 (inactive),0.0465
Oc1cc(O)cc(C=Cc2ccc(O)c(O)c2)c1,0.901 (inactive),0.971,9720,10800,-0.345 (inactive),0.783
O=C(O)CC1CC(c2ccccc2)=NO1 (centres undefined),0.969 (inactive),0.43,8760,9040,-0.328 (inactive),0.698
OCC1OC(O[C@]2(CCl)OC(CCl)C(O)C2O)C(O)C(O)C1Cl (some centres undefined),0.895 (inactive),0.674,8040,8990,-0.278 (inactive),-0.16
CCOc1ccc(Cc2cc(C3OC(CO)C(O)C(O)C3O)ccc2Cl)cc1 (centres undefined),0.916 (inactive),0.801,7650,8340,0.52 (inactive),-0.097
CC(C=CC1=C(C)CCCC1(C)C)=CC=CC(C)=CC(=O)O,0.957 (inactive) and 0.887 (inactive),0.963 and 0.861,6860 and 8040,7170 and 9070,-0.296 (inactive) and 0.176 (inactive),0.231 and 0.975
COC(=O)C1=COC(O)[C@@H]2C(CO)=CC[C@H]12 (some centres undefined),0.899 (inactive),1,8660,9630,-0.314 (inactive),-0.656
CCC1C(=O)N(C)c2cnc(Nc3ccc(C(=O)NC4CCN(C)CC4)cc3OC)nc2N1C1CCCC1 (centres undefined),1.18 (inactive),0.761,1360,1150,1.18 (inactive),-1.35
CC1(C)OC2C[C@H]3[C@@H]4CCC5=CC(=O)CC[C@]5(C)[C@]4(F)C(O)C[C@]3(C)[C@@]2(C(=O)CCl)O1 (some centres undefined),0.851 (inactive),0.816,4440,5220,-0.306 (inactive),-0.265
CCC(=O)OCC(=O)[C@]1(OC(=O)CC)C(C)C[C@H]2[C@@H]3CCC4=CC(=O)C=C[C@]4(C)[C@]3(Cl)C(O)C[C@@]21C (some centres undefined),0.952 (inactive),0.747,5950,6250,-0.503 (inactive),-0.134
CC1(C)S[C@H]2C(NC(=O)C(N)c3ccc(O)cc3)C(=O)N2C1C(=O)O (some centres undefined),1.01 (inactive),0.573,8190,8150,-0.00212 (inactive),-0.0136
CN(C)CCCCC(=O)Nc1ccc(NC(=S)NC(=O)c2ccc(C(C)(C)C)cc2)cc1,1.13 (inactive) and 1.1 (inactive),0.871 and 0.667,4160 and 3360,3670 and 3070,0.0334 (inactive),-0.0265
C[C@@]12C(=O)N(c3ccc(C(=O)Nc4cccc5cccnc45)cc3)C(=O)[C@@H]1C1C=CC2C1 (some centres undefined),1.75 (inactive),0.793,7280,4160,0.0501 (inactive),-0.119
Cc1cc(C)c(C=C2C(=O)Nc3ccccc32)[nH]1,0.941 (inactive),0.528,5670,6030,0.363 (inactive),-0.0507
Oc1ccc(C2COc3cc(O)ccc3C2)cc1 (centres undefined),1.04 (inactive) and 0.979 (inactive),1.09 and 0.678,6090 and 7580,5860 and 7740,-0.326 (inactive),-0.182
